# Measurements reported in PubChem BioAssay AID2284124 (EPA ToxCast).
# The source made the active and inactive calls. How the source made its calls: active means hit-call score of the fitted dose curve at least 0.9, where 1 is the maximum; inactive means score below 0.9.
# Test system: guinea pig Atrial Natriuretic Factor (ANF, Non-Selective), gene 100135578
# Assay: ERF_TW_GPCR_gANPA: Eurofins (ERF) Binding Assay for guinea pig Atrial Natriuretic Factor (ANF, Non-Selective)
# Experimental: ERF_TW_GPCR_gANPA is a biochemical, single-readout assay that uses extracted gene-proteins in a cell-free assay. Measurements were taken 1 hour after chemical dosing in a 96-well plate. See Atrial Natriuretic Factor (ANF, Non-Selective) Guinea Pig Binding Assay, Panlabs.ERF_TW_GPCR_gANPA is an assay component calculated from the ERF_TW_GPCR_gANPA assay. It is designed to measure radioligand binding using a type of binding reporter as detected by scintillation counting with radiometry technology.Data from the assay component ERF_TW_GPCR_gANPA was analyzed at the assay endpoint, ERF_TW_GPCR_gANPA, in the positive analysis fitting direction relative to DMSO as the negative control and baseline of activity. Using a type of binding reporter, loss-of-signal activity can be used to understand changes in binding as they relate to gene ANPA. To generalize the intended target to other relatable targets, this assay endpoint is annotated to the gpcr intended target family, where the subfamily is guanylyl cyclase.
# This assay measures binding of Atrial Natriuretic Peptide to sites associated with the ANF. Guinea pig striatal membranes are prepared in Tris-HCl buffer pH 7.4. A 24 ug aliquot of membrane is incubated with 16 pM Atrial Natriuretic Peptide for 60 minutes at 4C. Non-specific binding is estimated in the presence of 0.1 uM ANF.
row,SMILES,outcome
1,O=C(/C=C/c1ccc(O)cc1)CC(=O)/C=C/c1ccc(O)cc1,inactive
